HT1080 IDH1KD tx: qHTS for induction of synthetic lethality in tumor cells producing 2HG: qHTS for the HT-1080-IDH1KD cell line; HT-1080 IDH1 knockdown viability, ATP luminescence, 48 h; Potency, µM (top dose mostly 46.1 µM), inactives show at the top dose activity, negative = toxicity, most hits filed as cytotoxic; 360,000 compounds, 2% hits;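 also: 0% = DMSO wells and -100% = cell-free medium wells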
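CellTiter-Glo luminescence after 48 h compound exposure at 37 degrees C of IDH1-knockdown HT-1080 cells in 5% FBS RPMI. %Activity scaled between DMSO wells and cell-free media wells, with curves fitted and assigned curve classes.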
HT1080NT lethal: qHTS for induction of synthetic lethality in tumor cells producing 2HG: qHTS for the HT-1080-NT fibrosarcoma cell line | Potency, µM (top dose mostly 46.1 µM), inactives show at the top dose activity, negative = less viability, hits mostly cytotoxic | HT-1080-NT fibrosarcoma viability, CellTiter-Glo ATP luminescence, 48 h | 360,000 compounds, 1.6% hits;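 also: NT is the 2HG producing partner of a matched IDH1 knockdown line; 0% = DMSO-treated cells and -100% = media-only wells without cells; nearly all actives have a fitted effect of over 55% in size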
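750 cells/well, RPMI + 5% FBS; 2 h settle, compound pin-transfer, 48 h at 37 degrees C. CellTiter-Glo 10 min RT, luminescence. Normalized to DMSO and media-only wells.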
KB-3-1 tox: qHTS assay for MDR1-selective chemotherapeutics: Primary screen using the parental adenocarcinoma cell KB-3-1; KB-3-1 viability, CellTiter-Glo ATP luminescence, 72 h; Potency, µM (highest dose often 46.1 µM), hits mostly cytotoxic; 400,000 compounds, 1.4% hits; also: nearly all actives have a fitted effect of over 60% in size
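KB-3-1 cells, DMEM (no phenol red) + 10% FBS; compound by pin transfer, 72 h, 37 °C. Readout: CellTiter-Glo luminescence after 10 min. Data normalized, curve-fitted.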
KB-V1 cytotox: qHTS assay for MDR1-selective chemotherapeutics: Primary screen using the drug-selected MDR subline cells KB-V1; KB-V1 MDR cells viability, CellTiter-Glo, 72 h; 400,000 compounds, 3.4% hits; AID 1347076, 2019; Potency, µM (highest dose often 46.1 µM), most hits filed as cytotoxic; also: nearly all actives have a fitted effect of over 60% in size
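KB-V1 cells (P-gp-expressing MDR subline of KB-3-1) in phenol-red-free DMEM with 10% FBS were exposed to library compounds over a concentration series for 72 h at 37 degrees C. Viability read by CellTiter-Glo luminescence; concentration-effect curves fitted after normalization.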
TDP1 cell noCPT: qHTS for Inhibitors of human tyrosyl-DNA phosphodiesterase 1 (TDP1): qHTS in cells in absence of CPT | 420,000 compounds, 15% hits | DT40 Tdp1-/- hTDP1 cells, no CPT, ATP luminescence, 48 h | Potency, µM (titrated, usually from 46.2 µM), for inactives: at the highest dose activity change, negative = growth inhibition, hits mostly inhibitors; also: nearly all actives have a fitted effect of over 55% in size
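Luminescent ATP content (CellTiter-Glo) served as the growth readout. Knockout chicken DT40 cells expressing human TDP1 were exposed to compounds without camptothecin for a minimum 48 hr at 37 °C.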
DT40 TDP1 CPT: qHTS for Inhibitors of human tyrosyl-DNA phosphodiesterase 1 (TDP1): qHTS in cells in presence of CPT. chicken DT40 Tdp1-/-;hTDP1 cells + 20 nM CPT, ATP luminescence, 48 h. Potency, µM (titrated, usually from 46.2 µM), inactives show top-dose activity change, negative = growth inhibition, actives largely listed as inhibitors. 420,000 compounds, 12% hits. AID 686979, 2013; also: nearly all actives have a fitted effect of over 55% in size
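Chicken DT40 Tdp1-/- cells complemented with human TDP1, 400 cells/well, exposed to compounds plus 20 nM camptothecin for at least 48 h at 37 C; viability read as ATP content by CellTiter-Glo luminescence.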
Starred values were filed as active, the others as inactive. Rows were chosen to be rich in hits. Some 19% of all compounds tested hit in one or more screens of this group. Calls follow the shape of the dose curve; as a rule, active = well fitted curve in the direction sought with a large enough effect; inconclusive = small, poorly fitted or top-dose-only effect, or another doubt; inactive = no such curve, though single readings can be large; an effect the other way counts as inactive or inconclusive. Unless noted, % is scaled to controls: 0 for no effect and ±100 for the full control effect; potency is read from the fitted curve at half-maximal effect.

Screening CC(=O)c1cccc(S(=O)(=O)N2CCC(C(=O)Oc3ccc(-c4nnco4)cc3)CC2)c1 returned HT1080 IDH1KD tx 6%, HT1080NT lethal 17%, KB-3-1 tox inactive, KB-V1 cytotox inactive, TDP1 cell noCPT 1% and DT40 TDP1 CPT 0%.
For CN(C)c1cc[n+](CC(=O)Nc2c(Cl)cc(Cl)cc2Cl)cc1 the results were HT1080 IDH1KD tx -27%, HT1080NT lethal -7%, KB-3-1 tox 8.2µM*, KB-V1 cytotox inactive, TDP1 cell noCPT 6.5µM* and DT40 TDP1 CPT 7.3µM*.
`CCn1cc2nc(SCc3cccc(Cl)c3)n(Cc3ccc(C)cc3)c(=O)c2n1` gave KB-3-1 tox inactive, KB-V1 cytotox inactive, TDP1 cell noCPT 23µM* and DT40 TDP1 CPT 21µM*.
`CCCN1CCC(NC(=O)C2CCCCC2C(=O)O)CC1` (configuration not stated) gave HT1080 IDH1KD tx 18%, HT1080NT lethal 17%, KB-3-1 tox inactive, KB-V1 cytotox inconclusive, TDP1 cell noCPT 6% and DT40 TDP1 CPT 1%.
For CCOC(=O)/C(=N\Nc1cccc(C(F)(F)F)c1)N1CCOCC1 the results were HT1080 IDH1KD tx -2%, HT1080NT lethal 0%, KB-3-1 tox inactive, KB-V1 cytotox inactive, TDP1 cell noCPT -19% and DT40 TDP1 CPT -21%.
Screening COc1cc(OC)c(NC(=O)N2CCc3cc(OC)c(OC)cc3C2CC(=O)O)cc1Cl (configuration not stated) returned TDP1 cell noCPT 8.2µM* and DT40 TDP1 CPT 15µM*.
`O=C(Nc1ccccc1C(F)(F)F)N1CCOc2ccc(Cl)cc21` gave TDP1 cell noCPT 2% and DT40 TDP1 CPT 10%.
For COc1ccc(C(=O)/C=C/c2ccc(O)cc2)c(O)c1C/C=C(\C)CCC=C(C)C the results were HT1080 IDH1KD tx inconclusive, HT1080NT lethal inconclusive, KB-3-1 tox inactive, KB-V1 cytotox inactive, TDP1 cell noCPT inconclusive and DT40 TDP1 CPT inconclusive.
Cc1cc(-c2c(C)[nH]n(-c3ccccc3)c2=O)n[nH]1 was read as HT1080 IDH1KD tx -3%, HT1080NT lethal -23%, KB-3-1 tox inconclusive, KB-V1 cytotox inactive, TDP1 cell noCPT 4.1µM* and DT40 TDP1 CPT 2.9µM*.
CC(C)C(C(=O)NCC1CCCO1)N(C(=O)CNS(=O)(=O)c1ccccc1)c1ccc(F)cc1 (configuration not stated) was read as HT1080 IDH1KD tx 11%, HT1080NT lethal 17%, KB-3-1 tox inactive, KB-V1 cytotox inactive, TDP1 cell noCPT -9% and DT40 TDP1 CPT 0%.
For CCc1nnc(NC(=O)CCC(=O)N2CCN(Cc3ccccc3)CC2)s1 the results were HT1080 IDH1KD tx 2%, HT1080NT lethal -2%, KB-3-1 tox inactive, KB-V1 cytotox inactive, TDP1 cell noCPT -20% and DT40 TDP1 CPT -13%.
For NC(=O)c1oc2ccccc2c1NC(=O)c1ccc(F)cc1 the results were HT1080 IDH1KD tx -5%, HT1080NT lethal 0%, KB-3-1 tox inactive, KB-V1 cytotox inactive, TDP1 cell noCPT -15% and DT40 TDP1 CPT -7%.
CCCCC[C@@H](C)N1C[C@@H](COCc2ccccc2)Oc2cc(N3CCC[C@H]3COC)ccc2S1(=O)=O was read as HT1080 IDH1KD tx -14%, HT1080NT lethal -18%, KB-3-1 tox inactive, KB-V1 cytotox inactive, TDP1 cell noCPT 18µM* and DT40 TDP1 CPT inconclusive.
For Cc1ccc(Nc2nc3c(s2)CCC3)c(C)c1 the results were HT1080 IDH1KD tx -7%, HT1080NT lethal -15%, KB-3-1 tox inactive, KB-V1 cytotox inactive, TDP1 cell noCPT inconclusive and DT40 TDP1 CPT inconclusive.
Screening COc1ccc(Br)cc1-c1nc2c(c(=O)[nH]c(=O)n2Cc2ccccc2)n1C returned HT1080 IDH1KD tx -2%, HT1080NT lethal inconclusive, KB-3-1 tox inactive, KB-V1 cytotox inactive, TDP1 cell noCPT inconclusive and DT40 TDP1 CPT 8%.
`Clc1cccc(-n2ncc3c(NC4CCCCCC4)ncnc32)c1` gave KB-3-1 tox inactive, KB-V1 cytotox inactive, TDP1 cell noCPT inconclusive and DT40 TDP1 CPT 21µM*.
`COc1cc(NCc2ccc3nc(N)nc(N)c3c2C)cc(OC)c1OC` gave TDP1 cell noCPT 0.12µM* and DT40 TDP1 CPT 0.38µM*.
For Cc1cc(C(=O)NC2CCCc3c2cnn3-c2ccccc2F)nc(C)n1 (configuration not stated) the results were HT1080 IDH1KD tx inconclusive, HT1080NT lethal -11%, KB-3-1 tox inactive, KB-V1 cytotox inactive, TDP1 cell noCPT inconclusive and DT40 TDP1 CPT inconclusive.
`C1CCCCCC2(CCCCC1)OCC(CN1CCOCC1)O2` (configuration not stated) gave HT1080 IDH1KD tx -6%, HT1080NT lethal 1%, KB-3-1 tox inactive, KB-V1 cytotox inconclusive, TDP1 cell noCPT 23µM* and DT40 TDP1 CPT inconclusive.
For CCCN1C(=O)c2ccccc2NC1c1ccc(OC)c(COc2cccc(C)c2C)c1 (configuration not stated) the results were KB-3-1 tox inconclusive, KB-V1 cytotox inconclusive, TDP1 cell noCPT 16µM* and DT40 TDP1 CPT inconclusive.
For Cc1nnc2ccc(-c3cccc(NC(=O)c4ccc(Br)o4)c3)nn12 the results were HT1080 IDH1KD tx -7%, HT1080NT lethal inconclusive, KB-3-1 tox inactive, KB-V1 cytotox inconclusive, TDP1 cell noCPT 23µM* and DT40 TDP1 CPT inconclusive.
For C/C(=N\NC(=O)c1ccc(N2CCCC2=O)cc1)c1ccccc1 the results were HT1080 IDH1KD tx 8%, HT1080NT lethal 12%, KB-3-1 tox inactive, KB-V1 cytotox inactive, TDP1 cell noCPT -23% and DT40 TDP1 CPT -8%.
CCOC(=O)[C@H]1[C@H]2COc3ccccc3[C@@H]2N2C(=O)CN(CC3CCCO3)C(=O)[C@@]12C (some centres not stated) was read as HT1080 IDH1KD tx 13%, HT1080NT lethal 0%, KB-3-1 tox inactive, KB-V1 cytotox inactive, TDP1 cell noCPT 14% and DT40 TDP1 CPT 8%.
CC(=O)Nc1cccc(-n2cc3c(c2-c2ccccc2Cl)c(=O)n(C)c(=O)n3C)c1 was read as KB-3-1 tox inactive, KB-V1 cytotox inactive, TDP1 cell noCPT inconclusive and DT40 TDP1 CPT inconclusive.
`Cc1c(/C=C/c2ccnc3ccccc23)ccc(N(C)C)c1C` gave KB-3-1 tox inconclusive, KB-V1 cytotox inactive, TDP1 cell noCPT 11µM* and DT40 TDP1 CPT inconclusive.
